# Results: PubChem BioAssay (Tox21)
# Unmarked numbers belong to inactive results. Inconclusive results are not listed. Entries that show only a call come without a potency. Activity calls are given as the source filed them. Unless noted, calls come from the whole dose curve.
# What was measured:
# [1] = Nuclear factor erythroid 2-related factor 2/antioxidant responsive element (Nrf2/ARE) small molecule agonists: qHTS cell viability counter screen in human keratinocytes (AID 1919968; active = well fitted curve in the direction sought with a large enough effect in the repeat runs; an effect the other way counts as inactive or inconclusive; note: nearly all actives have a fitted effect of over 55% in size; note: potency is the fitted concentration of half-maximal effect)
# In short: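 Seed 1,500 KeratinoSens cells per well, then incubate 5 h at 37 C/5% CO2. Add compounds in DMSO and incubate 23 h. Add CellTiter-Fluor, wait 1 h and read fluorescence.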
# [2] = Nuclear factor erythroid 2-related factor 2/antioxidant responsive element (Nrf2/ARE) small molecule agonists: luciferase reporter gene qHTS assay in human keratinocytes (AID 1919969); note: nearly all actives have a fitted effect of over 35% in size; note: potency is the fitted concentration of half-maximal effect
# [3] = target: Gonadotropin-releasing hormone receptor (Homo sapiens) (UniProt P30968); experiment: Human gonadotropin-releasing hormone receptor (GnRHR) small molecule agonists, calcium flux assay in GnRHR-HEK293 cells (AID 1920063); note: nearly all actives have a fitted effect of over 35% in size
# In short: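 Cells: HEK293 stably expressing human GnRHR. Steps: overnight (18 h) culture, 1 h calcium dye loading at 37 C, compound addition, kinetic fluorescence read at 480/540 nm. Each compound tested at 15 concentrations in triplicate.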
# [4] = target: KiSS-1 receptor (Homo sapiens) (UniProt Q969F8); experiment: Human kisspeptin (KISS1R) small molecule agonists, calcium flux assay in KISS1R-HEK293 cells (AID 1920064; active = well fitted curve in the direction sought with a large enough effect in the repeat runs; an effect the other way counts as inactive or inconclusive)
# In short: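 Cells plated and incubated 18 h; dye added, 1 h at 37 C; compounds in DMSO pinned in; signal read at 480/540 nm every second for 3 min. Each compound tested at 15 concentrations in triplicate.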
# [5] = G protein-coupled receptor (GPCR) small molecule agonists, calcium flux assay: HEK293 wild type cell line counter screen (AID 1920065)
# In short: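 Counter-screen of the Tox21 10K library for non-specific calcium release: dye-loaded cells received compounds in DMSO and were monitored by kinetic fluorescence (480/540 nm, 3 min). Fifteen concentrations, run in triplicate.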
# [6] = p53 small molecule agonists, cell-based qHTS assay with human liver microsomes (AID 1963577);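 note: p53 response element beta-lactamase reporter cells with liver microsomes plus NADPH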
# In short: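 p53RE-bla cells; 5 h settle, 37 C/5% CO2; cpd + HLM 0.5 mg/mL + NADPH 0.5 mg/mL (final); 16 h 37 C; LiveBLAzer 2 h RT dark; fluorescence readout.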
# [7] = p53 small molecule agonists, cell-based qHTS assay with rat liver microsomes (AID 1963578)
# In short: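 Rat liver microsome activation: microsomes 0.5 mg/mL, NADPH 0.5 mg/mL final; p53RE-bla cells, 16 h 37 C; LiveBLAzer readout, 2 h RT dark.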
# [8] = p53 small molecule agonists, cell-based qHTS assay with human liver microsomes: qHTS cell viability counter screen (AID 1963579); note: nearly all actives have a fitted effect of over 45% in size
# In short: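 Luminescent CellTiter-Glo read-out, 30 min at room temperature, gauged cytotoxicity in p53RE-bla cells exposed 16 h at 37 C to DMSO-dissolved compounds with metabolic activation by human liver microsomes and NADPH, each 0.5 mg/mL final.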
# [9] = p53 small molecule agonists, cell-based qHTS assay with rat liver microsomes: qHTS cell viability counter screen (AID 1963580); note: nearly all actives have a fitted effect of over 45% in size
# In short: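 p53RE-bla HCT-116 cells were exposed 16 h at 37 C to compounds with rat liver microsomes (0.5 mg/mL) and NADPH (0.5 mg/mL). Viability was measured in the same wells as ATP content by CellTiter-Glo luminescence.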
# [10] = target: 5-hydroxytryptamine receptor 2A (Homo sapiens) (UniProt P28223); experiment: 5-hydroxytryptamine receptor 2A (HTR2A) small molecule agonists, cell-based qHTS assay (AID 1963587); note: nearly all actives have a fitted effect of over 30% in size
# In short: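 CHO cells stably expressing human HTR2A, plated 18 h, loaded with calcium dye 1 h at 37 C. Agonist mode: compounds added and intracellular calcium fluorescence recorded kinetically for 2 min at 1 sec intervals.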
# [11] = target: Muscarinic acetylcholine receptor M1 (Homo sapiens) (UniProt P11229); experiment: Cholinergic receptor muscarinic 1 (CHRM1) small molecule antagonists, cell-based qHTS assay (AID 1963588); note: nearly all actives have a fitted effect of over 40% in size; note: potency is the fitted concentration of half-maximal effect
# In short: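 CHRM1-CHO calcium-flux assay, antagonist mode. Cells were seeded 18 h, dye-loaded 1 h at 37 C and given compound for 5 min at RT, then acetylcholine was added at 50nM. FDSS fluorescence was read 3 min; 15 concentrations, three runs.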
# [12] = target: Muscarinic acetylcholine receptor M1 (Homo sapiens) (UniProt P11229); experiment: Cholinergic receptor muscarinic 1 (CHRM1) small molecule agonists, cell-based qHTS assay (AID 1963589); note: nearly all actives have a fitted effect of over 35% in size
# In short: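 Agonist-mode qHTS in CHO cells stably carrying human muscarinic M1. Intracellular calcium is tracked by fluorescence every second after compound transfer; each compound runs at 15 concentrations in three independent runs.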
# [13] = target: Beta-2 adrenergic receptor (Homo sapiens) (UniProt P07550); experiment: Adrenergic beta2 receptor (ADRB2) small molecule antagonists, cell-based qHTS assay (AID 1963592); note: nearly all actives have a fitted effect of over 50% in size; note: potency is the fitted concentration of half-maximal effect
# In short: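 Cells (CHO, stable ADRB2 overexpression) incubated 18-20hr at 37C; compounds added from DMSO; agonist mix (1nM isoproterenol, 100uM IBMX, 25uM Ro-20-1724) added; 0.5hr RT; d2-cAMP and anti-cAMP-cryptate added; 1hr RT; 665/615 nm read.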
# [14] = target: D(2) dopamine receptor (Homo sapiens) (UniProt P14416); experiment: Dopamine D2 receptor (DRD2) small molecule agonists, cell-based qHTS assay (AID 1963594); note: nearly all actives have a fitted effect of over 35% in size; note: potency is the fitted concentration of half-maximal effect
# In short: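 HEK293 cells stably expressing human DRD2, pre-treated with PDE inhibitor Ro20-1724 (0.1 mM final) and compound 10 min at room temperature, then stimulated with NKH477 (200nM […]) for 30 min. cAMP read by HTRF (665/620 nm).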
# [15] = target: D(2) dopamine receptor (Homo sapiens) (UniProt P14416); experiment: Dopamine D2 receptor (DRD2) small molecule antagonists, cell-based qHTS assay (AID 1963595; active = well fitted inhibition curve with a large enough effect in the signal ratio in the repeat runs, with a control signal flat; the % refers to the signal ratio)
# In short: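 HEK293 cells stably expressing DRD2, preincubated with 0.1 mM Ro20-1724 and compounds 10 min, were stimulated with 200 nM NKH477 plus 12 nM quinpirole for 30 min at room temperature; cAMP measured by HTRF (665/620 nm).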
# [16] = target: 5-hydroxytryptamine receptor 2A (Homo sapiens) (UniProt P28223); experiment: 5-hydroxytryptamine receptor 2A (HTR2A) small molecule antagonists, cell-based qHTS assay (AID 1963586); note: nearly all actives have a fitted effect of over 45% in size; note: potency is the fitted concentration of half-maximal effect
# In short: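 Antagonist-mode intracellular calcium assay: DOI (4 nM) added after 5 min compound pre-incubation at room temperature to dye-loaded HTR2A-CHO cells. Fluorescence followed for 3 min, sampled every second.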
# [17] = cAMP Responsive Elements (CRE) small molecule agonists, cell-based qHTS assay (AID 1963590)
# In short: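 Agonist mode qHTS in CRE-bla HEK 293T cells: compounds dosed from DMSO for 3 h at 37 C/5% CO2, followed by LiveBLAzer B/G FRET substrate for 2 h at room temperature.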
# [18] = target: Beta-2 adrenergic receptor (Homo sapiens) (UniProt P07550); experiment: Adrenergic beta2 receptor (ADRB2) small molecule agonists, cell-based qHTS assay (AID 1963593);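 note: CHO cells stably overexpressing human ADRB2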
# In short: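 CHO cells stably over-expressing ADRB2 were plated overnight at 37C, then dosed with compounds plus a stimulation mix containing 100uM IBMX and 25uM Ro-20-1724 for 0.5hr at room temperature. cAMP was measured by HTRF competition, 1hr.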
# [19] = cAMP Responsive Elements (CRE) small molecule antagonists, cell-based qHTS assay (AID 1963591; active = well fitted inhibition curve with a large enough effect in the signal ratio in the repeat runs, not every such curve was filed as active; the % refers to the signal ratio)
# In short: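 Antagonist mode: test compounds are co-incubated with the adenylyl cyclase activator NKH477 (0.25 uM final) on CRE-bla HEK293T cells for 3 h at 37 °C, followed by LiveBLAzer substrate loading.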
# [20] = p53 small molecule agonists, cell-based qHTS assay (AID 1963582; active = well fitted activation curve with a large enough effect in the signal ratio in the repeat runs, not every such curve was filed as active; the % refers to the signal ratio)
# In short: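 Quantitative HTS in p53RE-bla cells: after a 5 h settling period, compounds delivered in DMSO were left on cells for 16 h at 37 C, and reporter induction was measured as fluorescence following 2 h substrate loading.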
# KiSS-1 receptor (Homo sapiens), sequence (Q969F8 whole entry, looked up): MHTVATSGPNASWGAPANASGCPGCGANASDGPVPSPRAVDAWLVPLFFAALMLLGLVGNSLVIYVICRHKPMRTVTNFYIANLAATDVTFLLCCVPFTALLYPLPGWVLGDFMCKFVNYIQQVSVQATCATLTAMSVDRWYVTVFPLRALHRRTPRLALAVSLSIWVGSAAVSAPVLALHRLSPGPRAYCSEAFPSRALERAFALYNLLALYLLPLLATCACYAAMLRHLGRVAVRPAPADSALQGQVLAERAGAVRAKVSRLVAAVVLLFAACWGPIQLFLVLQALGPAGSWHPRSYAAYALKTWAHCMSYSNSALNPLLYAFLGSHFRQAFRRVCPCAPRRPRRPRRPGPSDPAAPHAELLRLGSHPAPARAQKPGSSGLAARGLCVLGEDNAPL
# Muscarinic acetylcholine receptor M1 (Homo sapiens), sequence (P11229 whole entry, looked up): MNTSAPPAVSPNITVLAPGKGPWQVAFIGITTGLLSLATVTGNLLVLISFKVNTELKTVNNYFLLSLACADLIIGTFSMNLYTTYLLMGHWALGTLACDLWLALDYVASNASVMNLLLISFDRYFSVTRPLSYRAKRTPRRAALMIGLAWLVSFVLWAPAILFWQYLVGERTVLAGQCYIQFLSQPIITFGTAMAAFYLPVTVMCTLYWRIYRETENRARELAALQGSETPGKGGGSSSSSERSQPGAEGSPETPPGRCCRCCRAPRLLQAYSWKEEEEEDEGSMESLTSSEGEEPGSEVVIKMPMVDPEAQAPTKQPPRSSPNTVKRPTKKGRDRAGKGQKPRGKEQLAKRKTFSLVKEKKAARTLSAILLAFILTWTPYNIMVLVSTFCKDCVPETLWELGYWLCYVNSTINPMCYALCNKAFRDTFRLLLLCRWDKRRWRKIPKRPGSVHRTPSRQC
# Beta-2 adrenergic receptor (Homo sapiens), sequence (P07550 whole entry, looked up): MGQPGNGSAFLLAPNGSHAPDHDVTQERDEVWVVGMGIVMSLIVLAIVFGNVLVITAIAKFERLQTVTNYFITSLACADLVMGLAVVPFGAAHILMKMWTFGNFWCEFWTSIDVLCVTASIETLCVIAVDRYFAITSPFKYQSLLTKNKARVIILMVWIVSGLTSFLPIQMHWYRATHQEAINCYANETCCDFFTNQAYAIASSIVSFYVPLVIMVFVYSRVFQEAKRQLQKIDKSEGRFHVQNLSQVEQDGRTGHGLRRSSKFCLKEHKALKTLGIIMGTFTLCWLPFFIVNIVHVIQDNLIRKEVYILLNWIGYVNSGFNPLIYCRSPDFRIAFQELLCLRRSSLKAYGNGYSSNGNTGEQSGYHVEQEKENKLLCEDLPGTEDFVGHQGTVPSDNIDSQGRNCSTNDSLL
# D(2) dopamine receptor (Homo sapiens), sequence (P14416 whole entry, looked up): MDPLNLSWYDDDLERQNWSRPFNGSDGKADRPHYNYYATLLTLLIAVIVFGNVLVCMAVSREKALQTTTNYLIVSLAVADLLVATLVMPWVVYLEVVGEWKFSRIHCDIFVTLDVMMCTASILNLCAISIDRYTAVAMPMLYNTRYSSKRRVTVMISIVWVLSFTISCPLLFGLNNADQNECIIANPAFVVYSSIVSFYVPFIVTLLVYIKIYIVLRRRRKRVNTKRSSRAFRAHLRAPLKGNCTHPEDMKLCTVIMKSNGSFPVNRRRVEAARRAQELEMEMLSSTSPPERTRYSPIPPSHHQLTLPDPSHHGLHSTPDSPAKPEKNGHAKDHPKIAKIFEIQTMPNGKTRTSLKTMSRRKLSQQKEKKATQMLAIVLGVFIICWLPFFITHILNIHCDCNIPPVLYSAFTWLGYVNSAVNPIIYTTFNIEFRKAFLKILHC
# 5-hydroxytryptamine receptor 2A (Homo sapiens), sequence (P28223 whole entry, looked up): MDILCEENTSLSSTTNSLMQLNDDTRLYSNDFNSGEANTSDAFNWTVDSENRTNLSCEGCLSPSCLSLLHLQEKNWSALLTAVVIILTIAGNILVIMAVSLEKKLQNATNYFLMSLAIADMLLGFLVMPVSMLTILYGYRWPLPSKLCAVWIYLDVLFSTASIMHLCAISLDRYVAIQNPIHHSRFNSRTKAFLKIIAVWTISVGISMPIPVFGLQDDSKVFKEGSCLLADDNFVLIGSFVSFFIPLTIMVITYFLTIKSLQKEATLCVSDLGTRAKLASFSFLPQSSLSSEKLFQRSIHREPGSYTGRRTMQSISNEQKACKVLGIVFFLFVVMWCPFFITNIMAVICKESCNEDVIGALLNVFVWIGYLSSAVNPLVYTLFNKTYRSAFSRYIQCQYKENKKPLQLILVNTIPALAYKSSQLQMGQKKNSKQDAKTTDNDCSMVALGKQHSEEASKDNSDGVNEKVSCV
# Gonadotropin-releasing hormone receptor (Homo sapiens), sequence (P30968 whole entry, looked up): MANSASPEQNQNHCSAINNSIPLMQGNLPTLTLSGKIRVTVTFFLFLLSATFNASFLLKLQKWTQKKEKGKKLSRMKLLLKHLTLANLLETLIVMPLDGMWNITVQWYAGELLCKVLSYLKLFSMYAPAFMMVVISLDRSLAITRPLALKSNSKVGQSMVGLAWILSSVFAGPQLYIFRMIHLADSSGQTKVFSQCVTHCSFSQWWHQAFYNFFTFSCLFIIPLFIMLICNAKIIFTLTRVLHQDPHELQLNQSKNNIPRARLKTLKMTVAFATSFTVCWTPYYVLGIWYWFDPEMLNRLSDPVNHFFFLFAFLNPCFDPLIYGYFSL
Structure (SMILES),Potency [1],Potency [2],Potency [3],outcome [4],outcome [5],Potency [6],Potency [7],Potency [8],Potency [9],Potency [10],Potency [11],Potency [12],Potency [13],Potency [14],Potency [15],Potency [16],Potency [17],Potency [18],Potency [19],Potency [20]
O=C(Nc1ccccc1)c1cc([N+](=O)[O-])ccc1Cl,inactive,61.1 µM (active),inactive,inactive,inactive,inactive,inactive,inactive,inactive,inactive,inactive,inactive,inactive,inactive,inactive,–,–,–,–,–
CN(C)CCCOc1nn(Cc2ccccc2)c2ccccc12,inactive,inactive,inactive,inactive,inactive,inactive,inactive,inactive,inactive,inactive,inactive,inactive,26.6 µM (active),–,inactive,inactive,inactive,–,–,–
COc1c(C)c2c(c(O)c1C/C=C(\C)CCC(=O)O)C(=O)OC2,inactive,inactive,inactive,inactive,inactive,inactive,inactive,inactive,inactive,–,–,–,inactive,inactive,inactive,–,–,inactive,–,–
O=C(O)Cc1sc(-c2ccccc2)nc1-c1ccc(Cl)cc1,inactive,inactive,inactive,inactive,inactive,inactive,inactive,inactive,inactive,inactive,inactive,inactive,inactive,–,–,–,–,inactive,–,–
CC(CC1c2ccccc2CCc2ccccc21)CN(C)C (centres undefined),inactive,inactive,inactive,inactive,inactive,inactive,inactive,inactive,inactive,inactive,0.0365 µM (active),inactive,inactive,inactive,–,–,inactive,–,inactive,–
CN1CCN(Cc2cc(-c3ccc4[nH]c(=O)oc4c3)co2)[C@@H](c2ccc(F)cc2)C1,26.3 µM (active),13.2 µM (active),inactive,inactive,inactive,inactive,inactive,inactive,inactive,–,–,–,inactive,–,–,inactive,–,inactive,–,–
CC(=O)NCCCCCC(=O)O,inactive,inactive,inactive,inactive,inactive,inactive,inactive,inactive,inactive,inactive,inactive,inactive,inactive,inactive,inactive,–,inactive,inactive,inactive,–
CCCCCCC(CO)CCCC (centres undefined),inactive,inactive,inactive,inactive,inactive,inactive,inactive,inactive,–,inactive,inactive,inactive,inactive,inactive,–,inactive,inactive,inactive,inactive,inactive
Cc1c(Cl)cccc1Nc1ccccc1C(=O)O,inactive,inactive,inactive,inactive,inactive,inactive,inactive,inactive,inactive,inactive,4.6 µM (active),inactive,inactive,inactive,inactive,16.3 µM (active),–,inactive,–,–
Nc1c(N=Nc2ccc(-c3ccc(N=Nc4cc(S(=O)(=O)O)c5ccccc5c4N)cc3)cc2)cc(S(=O)(=O)O)c2ccccc12,30.6 µM (active),inactive,inactive,inactive,inactive,inactive,inactive,inactive,inactive,–,inactive,inactive,–,–,–,inactive,inactive,–,inactive,–
CC(CCc1ccccc1)NCC(O)c1ccc(O)c(C(N)=O)c1 (centres undefined),inactive,inactive,inactive,inactive,inactive,inactive,inactive,inactive,inactive,–,–,–,–,3.31 µM (active),inactive,–,inactive,–,inactive,–
NC(=O)COCCN1CCN(C(c2ccccc2)c2ccc(Cl)cc2)CC1 (centres undefined),inactive,inactive,inactive,inactive,inactive,inactive,inactive,inactive,inactive,inactive,inactive,inactive,inactive,–,inactive,inactive,inactive,–,inactive,–
CN1CN(C)CN(C)C1,inactive,inactive,inactive,inactive,inactive,inactive,inactive,inactive,inactive,inactive,–,inactive,–,inactive,inactive,inactive,inactive,inactive,inactive,–
O[C@@H](CNC[C@H](O)[C@H]1CCc2cc(F)ccc2O1)[C@@H]1CCc2cc(F)ccc2O1,23.7 µM (active),inactive,inactive,inactive,inactive,inactive,inactive,inactive,inactive,–,–,–,0.15 µM (active),inactive,–,18.3 µM (active),inactive,–,inactive,–
